Screening data as filed in PubChem.
IL-1B inflam inh = qHTS for Inhibitors of Inflammasome Signaling: IL-1-beta AlphaLISA Primary Screen | THP-1 LPS/ATP IL-1B secretion, AlphaLISA, 16 h; hits give low values | activity change, % at 57.5 µM | 4.7% of 360,000 active | AID 743279, 2014; in the data active = activity change below about -50%; inconclusive = mostly about -30% to -49%
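THP-1 cells pretreated 1 hr with compounds (up to 57.5 uM final), then stimulated with LPS (250 ng/mL final) plus ATP (1.25 mM final); secreted IL-1B measured by AlphaLISA after 16 hr, decreased signal indicating inhibition.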
DT40 TDP1 CPT = qHTS for Inhibitors of human tyrosyl-DNA phosphodiesterase 1 (TDP1): qHTS in cells in presence of CPT; AID 686979, 2013; chicken DT40 Tdp1-/-;hTDP1 cells + 20 nM CPT, ATP luminescence, 48 h; Potency, µM (doses to about 46.2 µM), without a hit: top-dose activity change, negative = growth inhibition, usual class: inhibitors; 12% of 420,000 active; note: potency is the fitted concentration of half-maximal effect; nearly all actives have a fitted effect of over 55% in size
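Cell growth measured by CellTiter-Glo luminescence after a minimum 48 h, 37 C compound exposure with 20 nM CPT in Tdp1-knockout DT40 cells stably expressing hTDP1, seeded 400/well; qHTS titration format.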
Gal4-VP16 FLuc = VP16 counterscreen qHTS for inhibitors of ROR gamma transcriptional activity | Drosophila S2 Gal4-VP16 UAS-luciferase, luminescence, 20 h | Potency, µM (highest dose often 53.6 µM), for the others: at the highest dose activity, negative = inhibition, hits mostly inhibitors | 3.5% of 310,000 active;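 note: Gal4-VP16 expression switched on by copper sulfate through the metallothionein promoter; potency is the fitted concentration of half-maximal effect; nearly all actives have a fitted effect of over 50% in size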
RORg inh = qHTS for inhibitors of ROR gamma transcriptional activity. Drosophila S2 Gal4-RORgamma UAS-luciferase reporter, 20 h. Potency, µM (top dose mostly 53.6 µM), without a hit: at the highest dose activity change, negative = inhibition, usual class: inhibitors. 5.4% of 310,000 active; note: potency is the fitted concentration of half-maximal effect; nearly all actives have a fitted effect of over 60% in size
Target sequence (P51450 whole entry, looked up, the tested form may be a part): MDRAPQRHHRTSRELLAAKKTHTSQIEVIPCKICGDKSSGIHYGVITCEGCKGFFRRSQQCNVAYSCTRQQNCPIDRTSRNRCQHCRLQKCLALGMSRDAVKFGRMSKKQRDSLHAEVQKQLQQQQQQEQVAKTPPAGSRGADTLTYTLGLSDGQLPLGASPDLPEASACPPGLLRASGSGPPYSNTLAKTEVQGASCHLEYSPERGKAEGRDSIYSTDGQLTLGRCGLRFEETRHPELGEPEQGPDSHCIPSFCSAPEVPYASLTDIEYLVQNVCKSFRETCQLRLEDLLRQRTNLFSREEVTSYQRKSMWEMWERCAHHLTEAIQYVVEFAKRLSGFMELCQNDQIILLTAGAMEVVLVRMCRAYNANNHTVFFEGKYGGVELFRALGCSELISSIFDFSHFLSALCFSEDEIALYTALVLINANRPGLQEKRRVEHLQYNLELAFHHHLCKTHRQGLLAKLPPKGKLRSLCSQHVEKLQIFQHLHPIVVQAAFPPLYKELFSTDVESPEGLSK
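Schneider cells (Drosophila), stable Gal4 DBD–ROR gamma + UAS-luc; 1 hr cmpd preincubation; Cu2+ induction 700 uM final; 20 hr ambient; luminescence.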
TDP1 cell noCPT = qHTS for Inhibitors of human tyrosyl-DNA phosphodiesterase 1 (TDP1): qHTS in cells in absence of CPT | DT40 Tdp1-/- hTDP1 cells, no CPT, ATP luminescence, 48 h | Potency, µM (series often up to 46.2 µM), for the others: top-dose activity change, negative = growth inhibition, actives largely listed as inhibitors | 15% of 420,000 active; note: potency is the fitted concentration of half-maximal effect; nearly all actives have a fitted effect of over 55% in size
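No-CPT arm: Tdp1-/-;hTDP1 DT40 cells (400/well) plus compounds, incubated ≥48 hr at 37 °C. Readout CellTiter-Glo luminescence.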
ELG1 repair inh = qHTS screen for small molecules that inhibit ELG1-dependent DNA repair in human embryonic kidney (HEK293T) cells expressing luciferase-tagged ELG1; HEK293T ELG1-luciferase reporter, luminescence, 16 h; DNA damage induced by 5-fluorouridine; 2.3% of 330,000 active; Potency, µM (top dose mostly 46.1 µM), for the others: at the top dose activity change, negative = inhibition, most hits filed as inhibitors; note: potency is the fitted concentration of half-maximal effect; nearly all actives have a fitted effect of over 55% in size
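In this reporter screen, reduction of luminescence relative to DMSO vehicle indicated activity. Compounds and 5-fluorouridine were added together to 2,000 cells per well, incubated for 16 hr at 37 °C, then developed with ONE-Glo.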
Active calls of the source: *; [ ] = another dose, or the depositor's remark. In the library only some 21% were active in any assay of this set; here they are far more common. Unless noted, calls come from the whole dose curve; as a rule, active = well fitted curve in the direction sought with a large enough effect; inconclusive = small, poorly fitted or top-dose-only effect, or another doubt; inactive = no such curve, though single readings can be large; an effect the other way counts as inactive or inconclusive. % is set by controls: 0 for no effect and ±100 for the full control effect.

`CCc1nn2c(=O)cc(COC(=O)c3ccccc3NC(=O)COc3ccc(C)c(C)c3)nc2s1` gave DT40 TDP1 CPT 5.2µM* and TDP1 cell noCPT 6.5µM*.
Screening Cc1ccc2[nH]c3c(=O)n(CCN4CCOCC4)cnc3c2c1 returned IL-1B inflam inh -3, DT40 TDP1 CPT -2%, Gal4-VP16 FLuc -11%, RORg inh 24%, TDP1 cell noCPT -1% and ELG1 repair inh inconclusive.
Screening CS(=O)(=O)Nc1ccc(C(=O)Nc2ccc3ccccc3c2)cc1 returned IL-1B inflam inh 16, DT40 TDP1 CPT 2.9µM*, Gal4-VP16 FLuc 8%, RORg inh 36%[1.91 µM], TDP1 cell noCPT 5.2µM* and ELG1 repair inh inconclusive.
For COc1ccccc1N=C1SC(C(=O)Nc2ccccc2OC)CC(=O)N1C (stereo unspecified) the results were DT40 TDP1 CPT 2% and TDP1 cell noCPT -13%.
`CCN(CC)c1ccc(C(=O)NCc2ccc3c(c2)CCN3C(=O)c2ccccc2)cc1` gave DT40 TDP1 CPT 21µM* and TDP1 cell noCPT 23µM*.
Screening CC(C)c1c(C(=O)NCc2ccccn2)cnn1-c1nccc(-c2ccccc2F)n1 returned DT40 TDP1 CPT inconclusive and TDP1 cell noCPT -25%.
`Cc1ccc(C(=O)Nc2cccc(C(F)(F)F)c2)cc1Nc1cnccn1` gave IL-1B inflam inh 11, DT40 TDP1 CPT 23µM*, Gal4-VP16 FLuc 3%, RORg inh inconclusive, TDP1 cell noCPT 16µM* and ELG1 repair inh -13%.
CN(C)c1ccc(NC(=O)Nc2ccc3c(c2)c(=O)n(C)n3Cc2ccccc2)cc1 was read as IL-1B inflam inh -10, DT40 TDP1 CPT 23µM* and TDP1 cell noCPT 16µM*.
`CCc1ccc(CNC(=O)C2CCCN(c3nnc(C)c4c(C)n(-c5ccc(OC)cc5)nc34)C2)cc1` (stereo unspecified) gave DT40 TDP1 CPT 4.6µM* and TDP1 cell noCPT 3.3µM*.
For O=C(NC(=S)N(CCO)Cc1ccccc1)c1cc(Br)ccc1Cl the results were IL-1B inflam inh -12, DT40 TDP1 CPT inconclusive, Gal4-VP16 FLuc 1.8µM*, RORg inh 0.79µM*, TDP1 cell noCPT inconclusive and ELG1 repair inh 16%.
COc1ccc2nc(SCC(=O)NCc3ccc(S(N)(=O)=O)cc3)[nH]c2c1 was read as IL-1B inflam inh 0, DT40 TDP1 CPT -20%, Gal4-VP16 FLuc 1%, RORg inh 0%, TDP1 cell noCPT -27% and ELG1 repair inh 7%.
Cc1ccc(S/C=C\C(=O)c2ccccc2)cc1 was read as IL-1B inflam inh -103*, DT40 TDP1 CPT 21µM*, Gal4-VP16 FLuc 14µM*, RORg inh -13%, TDP1 cell noCPT 21µM* and ELG1 repair inh inconclusive.
Screening Cc1cc(NC(=O)CSc2nc(C)c(C)n2CC(C)C)no1 returned IL-1B inflam inh -1, DT40 TDP1 CPT -25%, TDP1 cell noCPT inconclusive and ELG1 repair inh -7%.
For COc1ccc(NC(=O)Nc2ccccc2F)cc1 the results were IL-1B inflam inh -26, DT40 TDP1 CPT 8.2µM*, Gal4-VP16 FLuc 0%, RORg inh inconclusive, TDP1 cell noCPT 7.9µM* and ELG1 repair inh inconclusive.
For COC(=O)[C@@H]1CCCN1C(=O)c1cnn(-c2ncc3c(n2)-c2ccccc2CCC3)c1C1CC1 the results were DT40 TDP1 CPT inconclusive and TDP1 cell noCPT 16µM*.
O=C(/C=C\c1ccccc1)Nc1ccc(NC(=O)c2ccco2)cc1 was read as IL-1B inflam inh 49, DT40 TDP1 CPT 12µM*, Gal4-VP16 FLuc -8%, RORg inh 0%, TDP1 cell noCPT 23µM* and ELG1 repair inh -7%.
Screening O=C(COc1ccccc1)Nc1nnc(-c2ccccc2)o1 returned IL-1B inflam inh 10, DT40 TDP1 CPT 3%, Gal4-VP16 FLuc 10µM*, RORg inh 10µM*, TDP1 cell noCPT -4% and ELG1 repair inh 13%.
Screening Cc1ccc(NC(=O)c2cc3c(=O)n(Cc4ccco4)ccc3nc2C)cc1C returned DT40 TDP1 CPT 26µM* and TDP1 cell noCPT inconclusive.
Screening CC(=O)N1CCN(C(=O)c2cccc(S(=O)(=O)Nc3c(C)n(C)n(-c4ccccc4)c3=O)c2)CC1 returned IL-1B inflam inh 5, DT40 TDP1 CPT -5%, TDP1 cell noCPT -14% and ELG1 repair inh 25%.
`CCN(CC)CCCNc1cc(C)nc2cc(-c3cccs3)nn12` gave IL-1B inflam inh -101*, DT40 TDP1 CPT 18%, Gal4-VP16 FLuc inconclusive, RORg inh 11µM*, TDP1 cell noCPT -4% and ELG1 repair inh 16%.
Screening CC1(C(=O)Nc2ccc3c(c2)OCO3)CCN1Cc1cccc2c1OCO2 (stereo unspecified) returned IL-1B inflam inh -19, DT40 TDP1 CPT inconclusive and TDP1 cell noCPT inconclusive.
CC(=O)Nc1ccc(NC(=O)c2c(-c3ccccc3Cl)noc2C)cc1 was read as IL-1B inflam inh 28, DT40 TDP1 CPT 0%, Gal4-VP16 FLuc 2%, RORg inh 8%, TDP1 cell noCPT 8% and ELG1 repair inh -3%.
`CCOc1ccc(C(=O)N(Cc2sccc2C)C2CCS(=O)(=O)C2)cc1` (stereo unspecified) gave DT40 TDP1 CPT inconclusive and TDP1 cell noCPT -27%.
For O=C(NCCN1CCC(n2c(=O)[nH]c3ccccc32)CC1)c1ccccc1Cl the results were IL-1B inflam inh -23, DT40 TDP1 CPT inconclusive and TDP1 cell noCPT inconclusive.
`COC(=O)[C@H](COC(C)(C)C)NC(=O)O[C@@H]1C(=O)c2ccc(OC)cc2O[C@H]1c1cccc(C(F)(F)F)c1` gave Gal4-VP16 FLuc -5% and RORg inh -8%.
CCCCN(C(C)=O)c1ccc2c(c1)C1CC2CCN1C(=O)OCc1ccccc1 (stereo unspecified) was read as IL-1B inflam inh 6, DT40 TDP1 CPT 2.1µM* and TDP1 cell noCPT 3.7µM*.
